Source: PubChem BioAssay (NCI)
Compounds without any hit were thinned out: in the full panel of roughly 83,000, 20% have a hit.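 Compound tested at a single concentration for 48 hours in 96-well plates; a percent growth value below 10 was scored as active.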 The source made the active and inactive calls.

Tests used:
Assay in all cases: NCI-60 one-dose screen, 48 h (100 = growth as untreated, 0 = no growth, -100 = all killed)
Details in all cases: 10 µM unless noted
NCI-H23 lung = system: NCI-H23 lung
NCI-H226 lung = system: NCI-H226 lung
NCI-H322M lung = system: NCI-H322M lung
HOP-62 NSCLC = system: HOP-62 NSCLC
NCI-H460 lung = system: NCI-H460 lung
HOP-92 NSCLC = system: HOP-92 NSCLC
NCI-H522 lung = system: NCI-H522 lung
A549/ATCC NSCLC = system: A549/ATCC NSCLC
786-0 renal = system: 786-0 renal
COLO 205 colon = system: COLO 205 colon

Measured: growth

CCCNc1nc(SC)nc(-c2cccc(N)c2)c1C#N
inactive: NCI-H23 lung 93.2% | NCI-H226 lung 93.9% | NCI-H322M lung 95.8% | HOP-62 NSCLC 78.8% | NCI-H460 lung 101% | HOP-92 NSCLC 80.5% | NCI-H522 lung 92.9% | A549/ATCC NSCLC 104% | 786-0 renal 102% | COLO 205 colon 119%

O=[N+]([O-])c1cccc(-c2nc3sccn3c2-c2ccnc(NCCCNS(=O)(=O)c3ccc(Br)cc3)n2)c1
inactive: NCI-H23 lung 41.4% | NCI-H226 lung 41% | NCI-H322M lung 76.1% | HOP-62 NSCLC 74.7% | NCI-H460 lung 66.7% | HOP-92 NSCLC 78% | NCI-H522 lung 37.4% | A549/ATCC NSCLC 53.8% | 786-0 renal 75.5% | COLO 205 colon 41.3%

O=C(Nc1ccc(Oc2ccc(F)cc2)c(Cl)c1)c1cccnc1
inactive: NCI-H23 lung 80% | NCI-H226 lung 99.8% | NCI-H322M lung 101% | HOP-62 NSCLC 106% | NCI-H460 lung 97% | HOP-92 NSCLC 91.9% | NCI-H522 lung 72.3% | A549/ATCC NSCLC 86% | 786-0 renal 92.3% | COLO 205 colon 120%

O=C1Nc2ccc(Br)cc2C12CC(c1ccccc1)=NN2 (stereo not given)
inactive: NCI-H23 lung 58.7% | NCI-H226 lung 57.3% | NCI-H322M lung 35.2% | HOP-62 NSCLC 51.6% | NCI-H460 lung 18.1% | HOP-92 NSCLC 58.2% | NCI-H522 lung 20% | A549/ATCC NSCLC 31.6% | 786-0 renal 46.8% | COLO 205 colon 30.5%

Cc1ccc2c(c1)n([O-])c1cc(Cl)ccc1[n+]2=O
inactive: NCI-H23 lung 97% | NCI-H226 lung 104% | NCI-H322M lung 115% | HOP-62 NSCLC 103% | NCI-H460 lung 114% | HOP-92 NSCLC 81.9% | NCI-H522 lung 89.2% | A549/ATCC NSCLC 98.9% | 786-0 renal 91.3% | COLO 205 colon 108%

CCCCN(CC)CCCCCCCCCCN1CCCc2cc(OC)ccc21
inactive: NCI-H23 lung 13.2% | NCI-H226 lung 103% | NCI-H322M lung 54.2% | HOP-62 NSCLC 106% | NCI-H460 lung 28.5% | HOP-92 NSCLC 31.8% | NCI-H522 lung 38.8% | A549/ATCC NSCLC 91% | 786-0 renal 60.4% | COLO 205 colon 83.4%

COc1ccc(C/C(C)=C(\c2ccc(OCCN3CCCCCC3)cc2)c2ccc(OC(=O)C3CCCCC3)cc2)cc1
inactive: NCI-H23 lung 63.5% | NCI-H226 lung 78.3% | NCI-H322M lung 73.5% | HOP-62 NSCLC 74.5% | NCI-H460 lung 38.1% | HOP-92 NSCLC 19.6% | NCI-H522 lung 63.4% | A549/ATCC NSCLC 65.2% | 786-0 renal 68.9% | COLO 205 colon 10.5%

CC/C(=C(\c1ccc(O)cc1)c1ccc(OCCN(C)CCN(C)C(=O)CCCCC(=O)c2c(C)[nH]c(/C=C3\N=C(c4ccc[nH]4)C=C3OC)c2C)cc1)c1ccccc1
inactive: NCI-H23 lung 94.1% | NCI-H226 lung 90.5% | NCI-H322M lung 88.7% | HOP-62 NSCLC 81% | NCI-H460 lung 76.8% | HOP-92 NSCLC 63.4% | NCI-H522 lung 84.3% | A549/ATCC NSCLC 88.5% | 786-0 renal 103% | COLO 205 colon 91.3%

Oc1ccc(Nc2nccc(-c3ccc4ccccc4c3)n2)cc1
inactive: NCI-H23 lung 30.7% | NCI-H226 lung 60.9% | NCI-H322M lung 44.4% | HOP-62 NSCLC 36.9% | NCI-H460 lung 14.8% | HOP-92 NSCLC 89.5% | NCI-H522 lung 30.9% | A549/ATCC NSCLC 14.1% | 786-0 renal 40.1% | COLO 205 colon 98%

O=C(Nc1cccc2c1C(=O)c1cccc(Nc3cccc4c3C(=O)c3cccc(NC(=O)c5ccccc5)c3C4=O)c1C2=O)c1ccccc1
inactive: NCI-H23 lung 108% | NCI-H226 lung 102% | NCI-H322M lung 112% | HOP-62 NSCLC 104% | NCI-H460 lung 113% | HOP-92 NSCLC 90.7% | NCI-H522 lung 112% | A549/ATCC NSCLC 90.1% | 786-0 renal 117% | COLO 205 colon 117%

O=C(O)C(O)C(O)C(=O)O.[NH-]C1CCCCC1[NH-].[Pt+2] (stereo not given)
inactive: NCI-H23 lung 107% | NCI-H226 lung 102% | NCI-H322M lung 117% | HOP-62 NSCLC 98.8% | NCI-H460 lung 103% | HOP-92 NSCLC 100% | NCI-H522 lung 93.5% | A549/ATCC NSCLC 111% | 786-0 renal 99.9% | COLO 205 colon 106%

O=C1Nc2ccccc2/C1=C/C(=N/c1nnc(-c2ccc(Cl)cc2)s1)c1ccccc1
inactive: NCI-H23 lung 29.1% | NCI-H226 lung 84.3% | NCI-H322M lung 77% | HOP-62 NSCLC 51.5% | NCI-H460 lung 63.7% | HOP-92 NSCLC 26.3% | A549/ATCC NSCLC 82.6%
active: NCI-H522 lung -95.7% | 786-0 renal -56.9% | COLO 205 colon 0.635%

COc1ccc(-c2cnoc2-c2cc(OC)c3c(c2)OCCO3)cc1
inactive: NCI-H23 lung 16.7% | NCI-H226 lung 61.8% | NCI-H322M lung 45% | HOP-92 NSCLC 31% | A549/ATCC NSCLC 18.6%
active: HOP-62 NSCLC -8.55% | NCI-H460 lung 3.25% | NCI-H522 lung -39.1% | 786-0 renal 8.21% | COLO 205 colon -58.4%

CCCCCCCCCCCCN1CCCC(C)C1 (stereo not given)
inactive: NCI-H23 lung 80.3% | NCI-H226 lung 85.3% | NCI-H322M lung 87.2% | HOP-62 NSCLC 89.1% | NCI-H460 lung 106% | HOP-92 NSCLC 73% | NCI-H522 lung 69.3% | A549/ATCC NSCLC 91.4% | 786-0 renal 85.9% | COLO 205 colon 82.2%

CNc1cc2nc3cc(NC)c(C)cc3cc2cc1C
inactive: NCI-H23 lung 13.3% | NCI-H226 lung 26.4% | NCI-H322M lung 12.5% | HOP-62 NSCLC 10.7% | HOP-92 NSCLC 11.7% | 786-0 renal 12.9%
active: NCI-H460 lung -85.8% | NCI-H522 lung -2.17% | A549/ATCC NSCLC -4.57% | COLO 205 colon -39.1%

COc1cccc(-c2nc3sccn3c2-c2ccnc(NCCCNS(=O)(=O)c3ccccc3)c2)c1
inactive: NCI-H23 lung 29.1% | NCI-H226 lung 32.6% | NCI-H322M lung 69.4% | HOP-62 NSCLC 62.2% | NCI-H460 lung 38.3% | HOP-92 NSCLC 42% | NCI-H522 lung 27.9% | A549/ATCC NSCLC 29% | 786-0 renal 59.5% | COLO 205 colon 37.7%

CS(=O)CCCCCN=C=S (stereo not given)
active: NCI-H23 lung 4.24% | NCI-H226 lung -8.26% | NCI-H322M lung 1.21% | HOP-62 NSCLC -7.49% | NCI-H460 lung 0.781% | NCI-H522 lung -25.4% | A549/ATCC NSCLC -0.774% | 786-0 renal 9.82% | COLO 205 colon -51.6%
inactive: HOP-92 NSCLC 19.5%

CC1=C(C)C(=O)OC([C@](C)(O)[C@]2(O)CC[C@@]3(O)[C@@H]4C[C@H]5O[C@]56CC=CC(=O)[C@]6(C)[C@H]4CC[C@]23COC(=O)c2ccc(C)o2)C1 (stereo not given in full)
active: NCI-H23 lung -45% | NCI-H226 lung -20.9% | NCI-H322M lung -63% | HOP-62 NSCLC -73.8% | NCI-H460 lung -57.1% | HOP-92 NSCLC -58.7% | NCI-H522 lung -68.7% | A549/ATCC NSCLC 4.97% | 786-0 renal -64.1% | COLO 205 colon -72.1%

CN(C)CC(=O)Nc1ccc(Cn2nnc3c2C(=O)c2nnn(Cc4ccc(NC(=O)CN(C)C)cc4)c2C3=O)cc1
active: NCI-H23 lung -31.7% | NCI-H226 lung -56.2% | NCI-H322M lung -52.6% | HOP-62 NSCLC -67.4% | NCI-H460 lung -3.43% | HOP-92 NSCLC -53.8% | NCI-H522 lung -67% | A549/ATCC NSCLC -59.8% | 786-0 renal -76.4% | COLO 205 colon -80.4%

CC[C@@H](C)OC(=O)c1nn(C(C)=O)c2ccccc12
inactive: NCI-H23 lung 91.6% | NCI-H226 lung 85.1% | NCI-H322M lung 107% | HOP-62 NSCLC 105% | NCI-H460 lung 112% | HOP-92 NSCLC 104% | NCI-H522 lung 87.1% | A549/ATCC NSCLC 90% | 786-0 renal 103% | COLO 205 colon 108%

COc1ccc(-c2cc(-c3ccc(N(C)C)cc3)nc(NC(=O)c3ccncc3)n2)cc1
inactive: NCI-H23 lung 91.8% | NCI-H226 lung 82.6% | NCI-H322M lung 87.8% | HOP-62 NSCLC 103% | NCI-H460 lung 99.7% | HOP-92 NSCLC 62.8% | NCI-H522 lung 90.7% | A549/ATCC NSCLC 93.7% | 786-0 renal 97.1% | COLO 205 colon 111%

CN1CCOCCOCCOc2ccccc2NC(=O)c2nc(cnc2N)-c2ccc(cc2)S1(=O)=O
inactive: NCI-H23 lung 34.5% | NCI-H226 lung 101% | NCI-H322M lung 36.8% | HOP-62 NSCLC 92.4% | NCI-H460 lung 34.3% | HOP-92 NSCLC 95.5% | NCI-H522 lung 43.9% | A549/ATCC NSCLC 49.8% | 786-0 renal 18% | COLO 205 colon 27.9%

CCCCCCCCCCCCCC1=NCCN1CCO
active: NCI-H460 lung -68.9% | COLO 205 colon -75%
inactive: NCI-H23 lung 72% | NCI-H226 lung 95% | NCI-H322M lung 93.5% | HOP-62 NSCLC 58.9% | HOP-92 NSCLC 24.5% | NCI-H522 lung 89% | A549/ATCC NSCLC 65.1% | 786-0 renal 68.8%

CCCCOc1ccc(NC(=O)n2nc(NC(C)=O)c3cc(NC(C)=O)ccc32)cc1
inactive: NCI-H23 lung 101% | NCI-H226 lung 99% | NCI-H322M lung 99.4% | HOP-62 NSCLC 108% | NCI-H460 lung 102% | HOP-92 NSCLC 93% | NCI-H522 lung 91.7% | A549/ATCC NSCLC 102% | 786-0 renal 93.2% | COLO 205 colon 121%

COc1ccc2nc3cc(Cl)ccc3c(N3CCN(c4nccc(Nc5ccccc5)n4)CC3)c2c1
inactive: NCI-H23 lung 69.8% | NCI-H226 lung 95.4% | NCI-H322M lung 88.3% | HOP-62 NSCLC 79.2% | NCI-H460 lung 67.4% | HOP-92 NSCLC 67% | A549/ATCC NSCLC 65.1% | 786-0 renal 59.1% | COLO 205 colon 89.8%
active: NCI-H522 lung 7.15%

CC/C=C\C[C@H](O)C/C=C1/C(=O)C=C[C@@H]1C/C=C\CCCC(=O)OC(C)C
active: NCI-H23 lung -40.1% | NCI-H226 lung -39% | NCI-H322M lung -1.62% | HOP-62 NSCLC -44.2% | NCI-H460 lung 0.788% | HOP-92 NSCLC -0.165% | NCI-H522 lung -54.2% | A549/ATCC NSCLC -39.2% | 786-0 renal -50.8% | COLO 205 colon -73.8%

C#Cc1nc2ccccc2c(=O)[nH]1
inactive: NCI-H23 lung 29.9% | NCI-H322M lung 29.5% | NCI-H460 lung 11.1%
active: NCI-H226 lung -58.8% | HOP-62 NSCLC -6.19% | HOP-92 NSCLC -45.8% | NCI-H522 lung -71.9% | A549/ATCC NSCLC 4.37% | 786-0 renal -64.7% | COLO 205 colon -74.3%
